Compound activity from PubChem BioAssay.
C diff growth: inhibitors of Clostridium difficile growth; Clostridium difficile clinical isolate growth, OD600, 24 h; stronger effect = lower value; growth activity, negative = inhibition, % at 16 µg/mL (by protocol); 0.25% of 86,000 active;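 active = mean growth activity at or below -80% and every replicate also at or below -80%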
Pf Dd2 growth: blocks growth of Plasmodium falciparum Dd2 parasites. P. falciparum Dd2 growth, SYBR Green, 72 h; stronger effect = lower value. activity change, % at 10 µM. 2.3% of 94,000 active. AID 1159554; in the data active = activity change below about -80%
T cruzi growth: T. cruzi proliferation inhibition; T. cruzi beta-gal in NIH3T3, GalScreen luminescence, 90 h; inhibition, % at 8.34 µM; 5.9% of 77,000 active;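 active = mean inhibition above about 93%, with at least 55% of replicates each passing it, limit read from the data, passing the limit was not always enough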
A number is an active result; . = inactive; ? = inconclusive; / = not tested or not shown. A selection: hits, their analogues and other compounds. The true share with any hit is near 6.8%.

SMILES	C diff growth	Pf Dd2 growth	T cruzi growth
CO[C@@H]1CN(C)C(=O)c2ccc(NC(=O)c3ccc4c(c3)OCO4)cc2OC[C@@H](C)NC[C@@H]1C	/	.	.
C[C@@H]1CN([C@@H](C)CO)C(=O)c2cc(NC(=O)Nc3ccc(C(F)(F)F)cc3)ccc2O[C@@H]1CN(C)C(=O)Nc1ccc2c(c1)OCO2	/	.	.
CC(C)NC(=O)Nc1ccc2c(c1)C(=O)N([C@@H](C)CO)C[C@@H](C)[C@H](CN(C)C(=O)Nc1cccc3ccccc13)OCCCC[C@H](C)O2	.	-86	.
CO[C@H]1CN(C)C(=O)c2ccc(NC(=O)c3cnccn3)cc2OC[C@H](C)N(CCc2ccccc2)C[C@@H]1C	/	.	.
CC(C)NC(=O)N1Cc2cc(C(=O)NCC(F)(F)F)nc(-c3cccc(-c4cc5ccccc5o4)c3)c2[C@H]1CCO	.	-86	/
C[C@@H]1CN([C@H](C)CO)S(=O)(=O)c2ccc(C3=CCCCC3)cc2O[C@H]1CN(C)C(=O)c1ccncc1	.	.	.
COc1ccc2c3c(n(C)c2c1)[C@H](CO)N(CC1CC1)CC31CN(Cc2nccs2)C1	.	.	/
COc1ccc2c3c([nH]c2c1)[C@H](CO)N(C(=O)Nc1c(C)noc1C)CC31CN(CC2CC2)C1	.	.	/
Cc1ccc(S(=O)(=O)Nc2ccc3c(c2)C(=O)N([C@@H](C)CO)C[C@H](C)[C@H](CN(C)C(=O)Nc2ccc(F)cc2)OCCCC[C@@H](C)O3)cc1	/	.	.
C[C@@H]1CN([C@H](C)CO)C(=O)c2c(c3ccccc3n2C)-c2ccccc2CO[C@@H]1CN(C)Cc1cccc(O)c1	.	-88	/
C[C@H](CO)N1C[C@H](C)[C@@H](CN(C)S(C)(=O)=O)Oc2c(NC(=O)CCCCCC(=O)Nc3ccccc3N)cccc2C1=O	.	.	/
O=C(NC[C@H]1CC[C@@H]2[C@@H](CN2C(=O)Cc2ccncc2)O1)C1CCOCC1	.	.	/
C[C@@H]1CN([C@@H](C)CO)S(=O)(=O)c2ccc(-c3ccc(F)cc3)cc2O[C@H]1CN(C)C(=O)C1CC1	.	.	.
COc1ccc(CN(C)C[C@@H]2OCCCC[C@H](C)Oc3ccc(NC(=O)C4CCCCC4)cc3C(=O)N([C@@H](C)CO)C[C@@H]2C)cc1	/	.	.
CCCN1C[C@@H](C)[C@@H](OC)CN(C)C(=O)c2cc(NC(=O)Nc3c(C)noc3C)ccc2OC[C@@H]1C	/	.	.
COc1ccccc1-c1ccccc1[C@@H]1[C@@H](C#N)N(C(=O)C2CC2)[C@@H]1CO	.	-97.6	/
C[C@@H]1CCCCO[C@H](CN(C)S(=O)(=O)c2cccs2)[C@H](C)CN([C@@H](C)CO)C(=O)c2cc(NC(=O)Nc3ccc(F)cc3)ccc2O1	.	.	.
COc1ccc(NC(=O)Nc2ccc3c(c2)C(=O)N([C@H](C)CO)C[C@H](C)[C@H](CN(C)C(=O)NC2CCCCC2)OCCCC[C@@H](C)O3)cc1	.	.	.
Cc1ccc(S(=O)(=O)Nc2ccc3c(c2)C(=O)N([C@@H](C)CO)C[C@H](C)[C@@H](CN(C)S(=O)(=O)c2ccc(Cl)cc2)OCCCC[C@H](C)O3)cc1	.	-86	.
C[C@@H]1CN([C@@H](C)CO)S(=O)(=O)c2ccc(C#Cc3ccccn3)cc2O[C@H]1CN(C)C	.	.	/
O=C(C[C@H]1CC[C@H]2[C@@H](COC[C@H](O)CN2C(=O)Nc2ccc(Cl)c(Cl)c2)O1)NCc1ccc(F)cc1	-94	.	.
CO[C@@H]1CN(C)C(=O)c2cc(NC(=O)Nc3ccc(Cl)c(Cl)c3)ccc2OC[C@@H](C)NC[C@@H]1C	-97	-86	.
C[C@H]1CN([C@@H](C)CO)S(=O)(=O)c2ccc(C#CC3CC3)cc2O[C@@H]1CN(C)Cc1cncnc1	/	.	.
CN1C(=O)c2cc(NC(=O)C3CCCC3)ccc2OC[C@H]2O[C@@H](CC(=O)NCC(F)(F)F)CC[C@H]21	.	.	.
C[C@@H]1CCCCO[C@@H](CN(C)S(=O)(=O)c2ccc(Cl)cc2)[C@@H](C)CN([C@H](C)CO)C(=O)c2cc(NC(=O)Cc3ccccc3)ccc2O1	.	-83	.
SMILES	C diff growth	Pf Dd2 growth	T cruzi growth
CN1[C@H](C(=O)N2CCCCC2)[C@@H](CO)[C@@H]2Cn3c(ccc(/C=C/c4ccccc4)c3=O)[C@@H]21	.	.	.
O=C(C[C@@H]1C[C@H]2c3cc(NC(=O)C4CCOCC4)ccc3O[C@H]2[C@@H](CO)O1)NCc1ccc(Oc2ccccc2)cc1	/	.	.
C[C@@H]1CN([C@H](C)CO)C(=O)c2cc(NC(=O)Nc3ccc(C(F)(F)F)cc3)ccc2O[C@@H](C)CCCCO[C@H]1CN(C)Cc1ccccc1	.	-87.5	.
CCNC(=O)C[C@@H]1CC[C@H]2[C@@H](COc3ccc(NC(=O)Nc4c(C)noc4C)cc3C(=O)N2C)O1	.	.	.
Cc1noc(C)c1S(=O)(=O)Nc1ccc2c(c1)C(=O)N([C@@H](C)CO)C[C@@H](C)[C@@H](CN(C)S(=O)(=O)c1ccc(Cl)cc1)OCCCC[C@H](C)O2	.	-92	.
Cc1noc(C)c1S(=O)(=O)N(C)C[C@H]1OCCCC[C@@H](C)Oc2ccc(NC(=O)c3ccccc3)cc2C(=O)N([C@@H](C)CO)C[C@@H]1C	.	-84	.
C[C@H](CO)N1C[C@H](C)[C@@H](CN(C)S(=O)(=O)c2cccs2)OCCCC[C@H](C)Oc2ccc(NS(=O)(=O)c3ccc(Cl)cc3)cc2C1=O	.	.	.
COc1ccc(S(=O)(=O)N2CCCCN3[C@@H](CO)[C@@H](c4ccc(-c5cccnc5)cc4)[C@@H]3C2)cc1	.	.	.
Cc1ccc(S(=O)(=O)Nc2ccc3c(c2)CC(=O)N([C@@H](C)CO)C[C@@H](C)[C@H](CN(C)Cc2ccc(C(=O)Nc4ccccc4N)cc2)O3)cc1	.	.	.
COc1ccc(CN2C[C@@H](C)[C@H](OC)CN(C)C(=O)c3cc(NC(=O)c4nc5ccccc5s4)ccc3OC[C@H]2C)cc1	/	-85.7	/
C[C@@H]1CN([C@H](C)CO)C(=O)c2cc(NC(=O)CCCN(C)C)ccc2O[C@@H](C)CCCCO[C@@H]1CN(C)Cc1ccc(C(F)(F)F)cc1	.	-86.7	.
C[C@@H]1CN([C@H](C)CO)C(=O)c2cc(NC(=O)Cc3ccccc3)ccc2O[C@@H](C)CCCCO[C@@H]1CN(C)S(=O)(=O)c1ccccc1	/	-81	/
C[C@H]1CN([C@@H](C)CO)C(=O)c2cc(NS(=O)(=O)c3ccc(F)cc3)ccc2O[C@@H]1CN(C)S(=O)(=O)c1ccccc1	.	.	.
CCC(=O)N1CC2(C1)CN(C(=O)CN1CCOCC1)[C@@H](CO)c1[nH]c3cc(OC)ccc3c12	/	.	/
O=C(Cc1ccccc1)N1CC(=O)N2[C@H](CO)[C@H](c3ccc(C#Cc4ccccc4)cc3)[C@H]2C1	.	-84	/
C[C@@H]1CN([C@H](C)CO)C(=O)c2cc(NC(=O)C3CCCCC3)ccc2O[C@@H](C)CCCCO[C@H]1CN(C)C(=O)Nc1cccc2ccccc12	.	?	.
O=C(c1cccnc1)N1CC2(C1)[C@@H](c1ccccc1)[C@@H](CO)N2C(=O)CC1CC1	.	-86.7	/
C[C@@H]1CN([C@@H](C)CO)C(=O)Cc2cc(NC(=O)Nc3ccccc3)ccc2O[C@H]1CN(C)S(C)(=O)=O	.	.	/
C[C@H]1CN([C@@H](C)CO)C(=O)c2cc(NC(=O)Cc3ccccc3)ccc2O[C@@H]1CN(C)Cc1ccc(-c2ccccc2)cc1	.	.	.
